Hits are enriched below; roughly 8.1% of the tested compounds scored in any of these assays.
Gal4-VP16 FLuc – VP16 counterscreen qHTS for inhibitors of ROR gamma transcriptional activity | Drosophila S2 Gal4-VP16 UAS-luciferase, luminescence, 20 h | Potency, µM (highest dose often 53.6 µM), actives largely listed as inhibitors | 310,000 compounds, 3.5% hits | AID 2546, 2010;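 note: Gal4-VP16 expression switched on by copper sulfate through the metallothionein promoter; nearly all actives have a fitted effect of over 50% in size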
Epigenetic derep – Quantitative High-Throughput Screen for Regulators of Epigenetic Control; Potency, µM (highest dose often 53.9 µM), actives largely listed as activators; 280,000 compounds, 0.2% hits; murine LDR cells, GFP reporter derepression, 30 h; AID 1865, 2009; note: nearly all actives have a fitted effect of over 60% in size
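Reporter derepression read as number of fluorescent GFP-positive objects, 20-120 um in size, counted by laser-scanning cytometer. Mouse LDR line with an epigenetically silenced CMV-GFP locus; compound incubation 30 h, 37 C.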
PINK1 expr mod – A Quantitative High throughput Screen to Identify Chemical Modulators of PINK1 Expression. PINK1 immunofluorescence, high-content cytometry, 24 h. Potency, µM (series often up to 76.6 µM), usual class: activators. 410,000 compounds, 0.2% hits. AID 624263, 2012; active = well fitted activation curve with a large enough effect; inconclusive = small, poorly fitted or top-dose-only effect; cell line not stated here; note: nearly all actives have a fitted effect of over 65% in size
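Measures PINK1 amount and localization on or inside mitochondria by immunofluorescence. Stable cells get compounds at 5 concentrations for 24 hours before fixation and staining; CCCP controls included.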
Sfp PPTase inh – qHTS Assay for Inhibitors of Bacillus subtilis Sfp phosphopantetheinyl transferase (PPTase); AID 1490, 2009; Potency, µM, actives largely listed as inhibitors; 310,000 compounds, 3.5% hits; 4'-phosphopantetheinyl transferase ffp (Bacillus subtilis), Q9F4F7; Biochemical Sfp PPTase activity, qHTS;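 note: the enzyme is Sfp with the accession as filed and its product quenches rhodamine fluorescence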
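Fluorescence-quenching assay with 15 nM Sfp, 5 uM rhodamine-CoA and 12.5 uM BHQ-2-labelled ybbR peptide in pH 7.6 Hepes/MgCl2 buffer. Enzyme was pre-incubated with compound for 15 min at room temperature. Rate was taken from the 30-min fluorescence change (525/598 nm).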
RORgamma inh – qHTS for inhibitors of ROR gamma transcriptional activity. Nuclear receptor ROR-gamma (Mus musculus), P51450. Drosophila S2 Gal4-RORgamma UAS-luciferase reporter, 20 h. Potency, µM (highest dose often 53.6 µM), usual class: inhibitors. 310,000 compounds, 5.4% hits. AID 2551, 2010; note: nearly all actives have a fitted effect of over 60% in size
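A Gal4/UAS one-hybrid system in insect cells: metallothionein-promoter Gal4–ROR gamma fusion plus Photinus luciferase reporter. Copper sulfate 700 uM final, 20 hr ambient incubation, luminescent detection after 10 min with reagent.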
ClpP mod – qHTS Assay for Activators of ClpP. ATP-dependent Clp protease proteolytic subunit (Bacillus subtilis (strain 168)), P80244. purified B. subtilis ClpP, FRET peptide cleavage, 20 min. Potency, µM (doses to about 57.5 µM). 340,000 compounds, 1.9% hits. AID 651965, 2013; active = well fitted falling curve with a large enough effect; inconclusive = small, poorly fitted or top-dose-only effect; inactive = no such curve, though single readings can be large or run the other way; note: the source files actives as falling curves though it sought activators and does not explain the sign; nearly all actives have a fitted effect of over 65% in size
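ClpP 10 microg/mL final, pH 8 Tris/KCl buffer with BSA, glycerol, Tween-20; compound pinned in; FRET-FV substrate; RT 20 min; Ex320/Em430; ΔFRET vs ADEP 5.8 microM, DMSO, no enzyme.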
Hits are given with their value; - = inactive; ? = inconclusive; . = no result shown; [ ] = another dose, or the depositor's remark. Unless noted, calls come from the whole dose curve; as a rule, active = well fitted curve in the direction sought with a large enough effect; inconclusive = small, poorly fitted or top-dose-only effect, or another doubt; inactive = no such curve, though single readings can be large; an effect the other way counts as inactive or inconclusive.

SMILES	Gal4-VP16 FLuc	Epigenetic derep	PINK1 expr mod	Sfp PPTase inh	RORgamma inh	ClpP mod
Cc1cc(=O)n2c3c(sc2n1)C(=O)N(Cc1ccccc1)C3=O	?	?	.	13µM	-	.
COc1ccccc1N=c1sc2ccccc2n1C	?	-	-	56µM	?	-
C/C=C\C=C\C(=O)N1CC2(CC(c3cccc(NC(=O)COc4ccc(Cl)cc4)c3)=NO2)C[C@H]1C(N)=O (stereo partly drawn)	-	-	-	28µM	-	-
Cc1cc2ncc(-c3ccc(Cl)cc3)cn2n1	-	-	-	-	-	-
Clc1ccc(Cl)c(Cl)c1Cl	-	.	.	.	-	.
COc1ccc(O)c(-c2cc(-c3ccc(F)cc3)n[nH]2)c1	?	.	-	-	13µM	.
COc1ccc(NC(=O)C2=C(C)Nc3nc(CCCO)nn3C2c2ccc(O)cc2)cc1 (stereo not drawn)	.	-	-	.	.	-
COc1ccc(OC)c(NC(=O)c2cc3c(=O)oc4ccccc4c3s2)c1	.	-	-	.	.	-
Cc1ccnc(SCC(=O)c2cccs2)n1	-	-	-	-	-	.
COc1cc2c(cc1OC)C1O[C@](c3ccsc3)(C2)OC2=C1C(=O)OC1(CCCCC1)C2	?	.	.	-	-[10 µM]	.
Cc1ccc(-c2onc(C)c2C)cc1S(=O)(=O)NC1CCC(C)CC1 (stereo not drawn)	.	-	-	.	.	-
CCN(CC)c1cccc(O)c1	-	.	.	.	-	.
CCN(CC)CCNC(=O)c1ccc2c(c1)NC(=O)C(CS(=O)(=O)Cc1ccc(F)cc1Cl)N2 (stereo not drawn)	.	-	-	.	.	28µM
[O-]/C(=C(\C(=S)NCc1ccc2c(c1)OCO2)[n+]1ccccc1)c1ccc(Cl)s1	-	-	-	40µM	-	-
O=C(/C=C/c1ccc([N+](=O)[O-])cc1)/C=C/c1ccco1	?	.	.	50µM	?	.
O=C(Nc1ccc(C(=O)N2CCCCC2)cc1)c1nsc2ccccc12	.	-	-	.	.	-
CC(=O)NCc1ccc(C(=O)CCl)cc1	?	-	-	-	?	.
Cc1ccc(NC2=CC(=O)C(=O)c3ccccc32)cc1	?	-	-	-	?	-
COc1cc(CNc2ccc3[nH]c(=O)[nH]c3c2)cc(Br)c1OCC(=O)NC(C)(C)C	-	-	-	-	-	-
COc1ccc2[nH]c(=O)c(CN(Cc3ccccc3)Cc3nnnn3CC3CCCO3)cc2c1 (stereo not drawn)	-	-	-	-	-	28µM
Cc1cc(Br)c2c(c1)/C(=C/C(=O)c1cccs1)C(=O)N2	18µM	-	-	-	11µM	.
COc1ccc(O)c(CN2CCC3(CCC(CNC(=O)c4ccccc4)O3)CC2)c1 (stereo not drawn)	.	.	-	.	.	.
CN(Cc1c(C(=O)N/N=C/c2cccc(O)c2)nnn1-c1nonc1N)c1ccccc1	-	.	-	-	-	-
FC(F)(F)c1ccc(N2CCN(c3ncnc4c3nnn4Cc3ccccc3)CC2)nc1	-	-	11µM	-	-	?
S=c1[nH]nc(C2CCCCC2)n1/N=C/c1cccs1	?	-	-	-	14.1µM	-
SMILES	Gal4-VP16 FLuc	Epigenetic derep	PINK1 expr mod	Sfp PPTase inh	RORgamma inh	ClpP mod
CC(C)C[C@@H](C=O)NC(=O)[C@H](CC(C)C)NC(=O)[C@H](CC(C)C)NC(=O)OCc1ccccc1	.	1.26µM	.	-	.	.
COc1ccccc1NC(=O)C(Cc1ccccc1)NS(=O)(=O)c1ccc2c(c1)CCN2C(C)=O (stereo not drawn)	.	-	-	.	.	-
Cc1cccc(CNC(=O)c2cnn(-c3ncc(C)c(-c4cccs4)n3)c2C2CC2)n1	.	.	-	.	.	.
COc1ccc(C(=O)N2N=C(c3cccc(OC)c3)CC2(O)C(F)(F)F)cc1 (stereo not drawn)	-	-	-	50.1µM	11.2µM	.
O=C(NCCO)c1ccc2c3n(nc2c1)-c1ccc(Cl)cc1CO3	-	-	-	89.1µM	-	-
CSC1=C(C#N)C(c2cccs2)CC(=O)N1C (stereo not drawn)	-	-	.	-	-	.
Cc1cccc(NC(=S)NCc2ccc(F)cc2)c1C	5.01µM	.	-	-	3.55µM	-
c1ccc2[nH]c(-c3cscn3)nc2c1	-	-	-	-	-	-
Cc1nc2sc3c(c2c(=O)[nH]1)CCC3	-	-	-	-	-	-
Nc1c(S(=O)(=O)c2ccccc2)c2nc3ccccc3nc2n1Cc1ccco1	?	-	-	20µM	?	16µM
Cc1ccc(CCNC(=O)Cn2c(-c3cccs3)cc3ccccc32)cc1	.	-	-	.	.	-
Cc1ccc2nsnc2c1NC(=S)NC(=O)c1ccco1	-	-	-	50µM	-[10 µM]	-
COC(=O)c1c(NC(=O)CCCOc2ccc(C(C)(C)C)cc2)sc2c1C(C(=O)OC)CC2 (stereo not drawn)	.	-	-	.	.	-
CCOC(=O)c1cc2c(N)c(C(=O)c3cc(C#N)c(SC)nc3C)sc2nc1C	-	?	-	39.8µM	-	-
Oc1ccc(N2CCN(c3ncnc4sc(-c5ccccc5)cc34)CC2)cc1	-	-	-	20µM	-	.
Cc1cc(C(=O)COc2ccccc2C(N)=O)c(C)n1C	-	-	-	-	-	28µM
CCOC(=O)c1ccc(NC(=S)Nc2ccc(Cl)cn2)cc1	8.9µM	?	-	-	2.2µM	-
O=C(Nc1ncccc1O)c1ccc(Oc2ccccc2)cc1	14µM	.	-	-	?	-
Cc1cc(C(=O)N/N=C/c2ccc(C)s2)n[nH]1	-	.	-	-	-	.
COc1ccc(C(=O)NCCn2cc(SCc3cccc(F)c3)c3ccccc32)cc1OC	.	-	-	.	.	-
Cc1ccc(/C=N\NC(=O)c2csnn2)cc1	-	-	-	10µM	-	-
CC(=O)NC1C(=O)N(CCN2CCOCC2)c2ccc(C)cc21 (stereo not drawn)	-	.	-	79µM	-	-
CCn1c(CNC(=O)c2ccccc2Br)nnc1SCC(=O)Nc1nncs1	-	.	-	-	-	14µM
O=C1CNC(=S)N1c1nc(-c2ccccc2)cs1	?	-	-	-	3.2µM	.
Cc1nc2ccccc2n1CC(=O)NCCN1CCOCC1	-	-	-	-	-	-
COc1ccc2c(Cl)c(C(=O)NCCc3ccc(S(N)(=O)=O)cc3)sc2c1	-	.	-	-	?	14.1µM
CC(C)(C)c1ccc(-n2ncc3c2CCCC3NC(=O)CN2CCCC2=O)cc1 (stereo not drawn)	7.1µM	.	-	-	?	-
Cc1ccc(CCNc2nc3c(S(=O)(=O)c4ccccc4)nnn3c3ccsc23)cc1	.	-	-	.	.	-

Screening data: PubChem BioAssay, National Center for Advancing Translational Sciences (NCATS)
